# Screening data as filed in PubChem.
# Hits are enriched below; roughly 4.2% of the tested compounds scored in any of these assays.
# tim23-1 inh = tim23-1 yeast growth inhibition. S. cerevisiae tim23-1 growth, BacTiter-Glo luminescence, 24 h. inhibition, % at 20 µM. hit rate 1.3% among 330,000;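 active = growth inhibition of the mutant yeast at or above 50%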;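 note: temperature-sensitive mutant grown at 25 °C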
# TIM10 inh = inhibits growth of TIM10 yeast strain; S. cerevisiae TIM10 strain growth, BacTiter-Glo luminescence, 24 h; inhibition, % at 10 µM; hit rate 1.4% among 330,000; AID 463195;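 active = inhibition of 40% or more at the single tested concentration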;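 note: wild-type TIM10 isogenic control strain grown at permissive 25 °C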
# NLRP3 yeast inh = inhibitors of NALP3 inflammasome in yeast; Yeast reconstituted NLRP3/ASC/caspase-1, beta-gal luminescence, 24 h; hit rate 0.39% among 330,000; AID 2825; inhibition, % at 10 µM;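 active = inhibition of 50% or more; inactive = inhibition below 50%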
# V-ATPase pH = regulators of yeast V-ATPase proton transport | S. cerevisiae, pHLuorin cytosolic pH fluorescence | AID 504577 | hit rate 0.37% among 350,000 | response, % at 10 µM; in the data active = response mostly above about 7.3%, no sharp cut-off; inactive = mostly below about 5.4%; note: actives read high
# tim10-1 inh = growth inhibitors of tim10-1 mutant yeast; S. cerevisiae tim10-1 ts strain growth, BacTiter-Glo, 24 h; inhibition, % at 20 µM; hit rate 2.2% among 330,000; AID 463190;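 active = inhibition of at least 40%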;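 note: mutant grown at 25 °C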
# NALP1 inh = blocks the NALP1 inflammasome reconstituted in yeast. S. cerevisiae NALP1/ASC/caspase-1 growth, X-gal OD620, 72 h. inhibition, % at 10 µM. hit rate 0.61% among 280,000. AID 2071; in the data active = inhibition mostly above about 24%, no sharp cut-off; inactive = mostly below about 32%
# tim10-1 confirm = confirmation of tim10-1 mutant yeast growth inhibitors; shares compounds with tim10-1 inh; S. cerevisiae tim10-1 ts strain growth, BacTiter-Glo, 24 h; inhibition, % at 20 µM; hit rate 56% among 7,400;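 active = inhibition of yeast growth at or above a set limit in either of two repeat tests at 20 µM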;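 note: tim10-1 mutant grown at permissive 25 °C to find synthetic lethal compounds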
# tim10 confirm = TIM10 yeast growth inhibition, confirmed. shares compounds with TIM10 inh. S. cerevisiae tim10 strain growth, BacTiter-Glo luminescence, 24 h. inhibition, % at 10 µM. hit rate 63% among 4,600. AID 463215;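 active = inhibition of yeast growth at or above a set limit in either of two replicates at 10 µM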; note: this counterscreen used the strain with wild-type TIM10
# tim23-1 confirm = tim23-1 yeast growth inhibition, confirmed; hit rate 83% among 4,400; S. cerevisiae tim23-1 growth, BacTiter-Glo luminescence, 24 h; shares compounds with tim23-1 inh; inhibition, % at 20 µM; AID 463218;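 active = inhibition above about 39% in either of two replicate wells at 20 µM, limit read from the data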;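 note: temperature-sensitive tim23-1 mutant grown at 25 °C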
# Numbers stand for hits; i = inactive; nt = no result shown.
SMILES,tim23-1 inh,TIM10 inh,NLRP3 yeast inh,V-ATPase pH,tim10-1 inh,NALP1 inh,tim10-1 confirm,tim23-1 confirm,others
CCn1cc(CN2CCc3c([nH]c4ccccc34)C2c2cccc(OC)c2OC)c(C)n1 (stereo not drawn),i,i,i,i,i,i,nt,nt,
CC(C)(C)c1ccc(NC(=O)N2CCCN(c3ccc([N+](=O)[O-])cn3)CC2)cc1,61,43,i,i,43,i,50,57,tim10 confirm=42
O=C1CC(N2CCN(S(=O)(=O)c3ccccc3F)CC2)C(=O)N1c1ccccc1Cl (stereo not drawn),i,i,i,i,i,nt,nt,nt,
N/C(Cc1cccs1)=N\OC(=O)COc1ccc(Br)cc1Cl,68.3,i,i,i,58.3,i,59.4,86.6,
O=C(c1cc(COc2ccc(F)cc2Cl)on1)N1CCCCC1c1cccnc1 (stereo not drawn),i,i,i,i,i,i,nt,nt,
COc1ccc(S(=O)(=O)N(C)C[C@H]2Oc3c(NC(=O)c4ccncc4)cccc3C(=O)N([C@H](C)CO)C[C@@H]2C)cc1,i,i,i,i,i,nt,nt,nt,
O=[N+]([O-])c1nn(-c2ccc3c(c2)OCCO3)n(O)c1=NC1CCCCCC1,56,55,i,i,53,i,56,48,tim10 confirm=45
N#C/C(=C\c1ccncc1)c1nc2ccccc2[nH]1,i,i,i,i,i,i,nt,nt,
Cc1nn(-c2ccccc2)c(N2CCCC2)c1/C=N/NC(=S)Nc1ccccc1F,i,i,i,i,i,i,nt,nt,
Cc1cccnc1Nc1nc(-c2ccc(O)cc2O)cs1,88,i,i,i,44,i,i,52,
Cc1ccc(-c2nc(N/N=C/c3cccnc3)c3ccccc3n2)cc1,84,66,i,i,76,i,74,85,tim10 confirm=59
CCN(Cc1cc2ccccc2[nH]c1=O)C(=O)c1cccc([N+](=O)[O-])c1,i,i,i,nt,i,i,nt,nt,
Cc1ccc(C(=O)N/C(=C\c2ccc(Cl)cc2)C(=O)NCCN2CCOCC2)cc1,i,i,i,i,i,i,nt,nt,
S=C(NCc1cccs1)Nc1cccc(Cl)c1Cl,55.9,40.5,i,i,50.3,i,32.3,55.7,tim10 confirm=i
Clc1nssc1=Nc1ccccc1,nt,nt,nt,i,nt,i,nt,nt,
CC(=O)c1ccc(OC(=O)CCNC(=O)c2ccccc2)cc1,i,i,i,i,i,nt,nt,nt,
COc1ccc(-c2nc3ncccc3o2)cc1NC(=O)c1ccco1,i,i,i,i,i,i,nt,nt,
CCOC(=O)c1c2c(n(C)c1C)C(=O)C(=O)c1ccc(Br)cc1-2,56,66,i,i,57,nt,i,47,tim10 confirm=44
COc1ccc(CN2c3c(Br)cccc3C(=O)CS2(=O)=O)cc1,71.7,i,nt,i,42.4,nt,40.8,59.9,
NC(=O)c1ccc(N2CCCCCC2)c([N+](=O)[O-])c1,i,i,i,i,i,i,nt,nt,
NNC(=O)COc1ccc(-c2nccc(-c3ccc(F)cc3)n2)cc1,55,i,i,i,49,i,i,41,
CCNC(=O)c1ccc2c(c1)C1C3CCC(C3)C1C(c1ccccc1)N2 (stereo not drawn),63,41,i,i,59,i,55,65,tim10 confirm=43
CCc1ccc(CCC(=O)N2CCN(S(=O)(=O)c3sc(C(=O)O)c(C)c3C(=O)O)CC2)cc1,nt,nt,nt,i,nt,nt,nt,nt,
COc1ccc(/C(N)=N/OC(=O)/C=C/c2ccccc2)cc1,80,61,i,i,62,i,41,72,tim10 confirm=68
O=C1CC(c2ccccc2)CC(O)=C1C=Nc1ccc(Cl)cc1 (stereo not drawn),i,i,i,i,i,i,nt,nt,
SMILES,tim23-1 inh,TIM10 inh,NLRP3 yeast inh,V-ATPase pH,tim10-1 inh,NALP1 inh,tim10-1 confirm,tim23-1 confirm,others
CCOC(=O)c1nc2sc3c(c2c(=O)[nH]1)CCC(C)C3 (stereo not drawn),i,i,i,i,i,nt,nt,nt,
COCCNC(=O)/C(C#N)=C/c1c(F)cccc1Cl,82,66,i,i,63,i,56,77,tim10 confirm=63
COc1cc2cc(-c3ccc(O)cc3O)nc(C)c2cc1OC,51,46,i,i,40,i,32,55,tim10 confirm=43
Cc1ccc(C2(c3ccc(C)cc3)NC(=O)N(CC(N)=O)C2=O)cc1,i,i,i,i,i,i,nt,nt,
Cc1ccccc1/C(N)=N/OC(=O)c1cccs1,68,70,i,i,61,i,50,48,tim10 confirm=i
Cc1ccc(-c2nnc(N3CCN(C(=O)c4cccs4)CC3)c3ccccc23)cc1,69,i,i,i,55,i,50,59,
CN(C)c1ccc(/C=C/C(=O)c2ccc3c(c2)OCO3)cc1,i,i,i,i,i,nt,nt,nt,
C[N+](C)(CCOc1ccccc1)Cc1ccccc1 (tested in a mixture with another compound),i,i,i,i,i,i,nt,nt,
CCOc1cc(CNn2cnnc2)cc(Cl)c1OCC(=O)NC(C)(C)C,i,i,i,i,i,i,nt,nt,
CC1CCC(NC(=O)CSc2nnc(-c3cccnc3)o2)CC1 (stereo not drawn),i,i,i,i,i,nt,nt,nt,
C[C@@H]1CC=C[C@H]2[C@H]1C(=O)N(Cc1ccccc1)[C@H]2c1ccc2ccccc2c1Br,63.7,65.0,i,i,68.8,nt,73.3,71.2,tim10 confirm=55.9
COc1ccccc1NC(=O)c1ccc(NC(=O)CSc2nc(N)cc(=O)[nH]2)cc1,i,i,i,i,i,nt,nt,nt,
CC(C)[C@H](NC(=O)[C@@H]1Cc2ccccc2CN1C(=O)OC(C)(C)C)C(=O)NCc1ccco1,i,i,i,i,i,i,nt,nt,
Cc1ccc(/C(N)=N/OC(=O)/C=C/c2ccccc2)cc1,67,72,i,i,60,i,47,77,tim10 confirm=78
COc1ccc(CN(C)C(=O)CSc2nnc(C3CC3)n2C2CC2)cc1,i,i,i,i,i,nt,nt,nt,
CCN(CC)S(=O)(=O)c1ccc2[nH]cc(C(=O)NCCCN3CCCCC3)c(=O)c2c1,i,i,i,i,i,i,nt,nt,
C/C(=N\Nc1ccc(C(=O)O)cc1)c1ccc(Br)cc1,i,i,i,i,i,i,nt,nt,
Cc1cc(C)c2cc(C)c(SCC(=O)NCc3ccco3)nc2c1,50,i,i,i,44,i,43,56,
CC1=NN(c2ccccc2)C(=O)/C1=C\c1ccc(Br)s1,57,i,i,i,42,i,39,67,
CC1(c2ccc3ccccc3c2)CCC(=O)O1 (stereo not drawn),nt,nt,nt,i,nt,nt,nt,nt,
CCN(CC)CCCN=Cc1c(-c2ccccc2)[nH]n(-c2nc3ccccc3s2)c1=O,i,i,i,i,i,i,nt,nt,
COc1ccc(OC)c(NC(=O)C2CCC(CNc3c(N4CCOCC4)c(=O)c3=O)CC2)c1 (stereo not drawn),i,i,i,i,i,nt,nt,nt,
Cc1cc2c([nH]c3ccccc32)c2c1OC(C)(C)C=C2,56,i,i,i,63,i,49,70,
CCOC(=O)c1c(C)sc2c1N(C(=O)CCl)c1cc(Cl)ccc1S2,61,i,i,i,43,i,43,50,
C=CCNC(=O)CN1C(=O)C2C3c4ccccc4C(c4ccccc43)C2C1=O (stereo not drawn),i,i,i,i,i,i,nt,nt,
O=C(/C=C/Sc1ccccc1)c1ccc(Cl)cc1,59.0,i,i,i,51.0,i,47.0,45.9,
Oc1c(Br)cc(Br)cc1C=NCc1ccc(F)cc1,79,i,i,i,51,i,i,85,
NC(=O)c1ccccc1N/C=C/C(=O)c1ccc(Cl)cc1,i,i,i,i,i,i,nt,nt,
